Assay results reported in PubChem BioAssay AID2501 (Southern Research Specialized Biocontainment Screening …, 2010).
The whole screen tested about 2,200 compounds, of which about 1,200 (55%) were called active. The limit is not given here; nearly all actives have IC50 up to about 92 µM. The set was probably picked from earlier hits. The list shows a part of the results.

Assay: counter assay for TAg ATPase ADP read-out – biochemical, ADP-Hunter, fluorescence, counter-screen (AID 2501);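 also: purified T antigen ATPase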
Settings: series mostly up to 100 µM

| SMILES | IC50 |
| --- | --- |
| O=C(NNC(=O)c1ccccc1O)c1ccc(-c2ccc([N+](=O)[O-])cc2)o1 | inactive |
| COc1cc(NS(=O)(=O)c2ccc(NC(=S)NC(=O)/C=C/c3ccco3)cc2)ncn1 | inactive |
| Cc1onc(-c2c(F)cccc2Cl)c1C(=O)OCC(=O)NC(c1ccccc1)c1ccccc1 | inactive |
| COC(=O)NNC(=O)c1ccccc1C | inactive |
| O=c1c2ccccc2sn1-c1cc(S(=O)(=O)N2CCOCC2)ccc1N1CCCC1 | 12.5 µM (active) |
| COc1ccc(NC2CCCN(C(=O)c3ccc(OC)cc3OC)C2)cc1 (stereo not given) | 3.38 µM (active) |
| CC(=O)Oc1c(/C=C(\C#N)C(N)=O)[nH]c2ccccc12 | 27.2 µM (active) |
| O=C1CC(c2ccccc2)c2cccc(F)c21 (stereo not given) | inactive |
| C=C(CC)C(=O)c1ccc(OCC(=O)O)c(Cl)c1Cl | inactive |
| CC(C)NC(=O)C1CCN(C2CCN(Cc3ccc4cccc(F)c4n3)CC2)CC1 | inactive |
| COc1cc(/C=N/Nc2nc3ccccc3[nH]2)cc(OC)c1O | 6.33 µM (active) |
| COCCNC(=O)C(=O)Nc1ccc(Cl)cc1C | inactive |
| O=C(CCN1C(=O)C2CCCCC2C1=O)N1CCN(S(=O)(=O)c2cccc(F)c2)CC1 (stereo not given) | inactive |
| O=C1CCCN1CCCNC(=S)Nc1ccc(Nc2ccccc2)cc1 | 6.41 µM (active) |
| O=Cc1coc2c(ccc3ccccc32)c1=O | 10.1 µM (active) |
| CCOc1ccc(NC(=O)Cn2sc3nc(C)cc(C)c3c2=O)cc1 | inactive |
| CCOc1ccccc1NC(=S)N1CCN(c2ccc(O)cc2)CC1 | 6.75 µM (active) |
| CN1CN(C)c2cccc3cccc1c23 | 13.5 µM (active) |
| N#CCn1c(CCl)nc2ccccc2c1=O | inactive |
| COc1ccccc1N1CSC2=C(C#N)C(c3ccc(SC)cc3)CC(=O)N2C1 (stereo not given) | 27.8 µM (active) |
| CC(C)(C)n1nnnc1C(c1ccncc1)N1CCN(c2ccc(O)cc2)CC1 (stereo not given) | 6.75 µM (active) |
| Cc1nn(CC(=O)Nc2ccc(N(C)C)cc2)c(C)c1[N+](=O)[O-] | 5.17 µM (active) |
| COc1ccc2c(c1)C(=O)Cc1ccccc1O2 | inactive |
| O=C(N/N=C/c1ccc(-c2ccc(S(=O)(=O)Nc3ncccn3)cc2)o1)c1cc2ccccc2cc1O | inactive |

| SMILES | IC50 |
| --- | --- |
| Cc1c(/C=N/NC(=O)c2ccc(O)cc2)c2ccccn2c1C(=O)c1ccc(F)cc1 | inactive |
| O=c1cc(-c2ccc(O)c(O)c2)oc2cc(O)c(C3OC(CO)C(O)C(O)C3O)c(O)c12 (stereo not given) | 5.59 µM (active) |
| COc1cc(/C=C2\SC(c3ccc(C)cc3)=NC2=O)cc(OC)c1O | 2.62 µM (active) |
| CNc1n[nH]c(=S)s1 | 92.7 µM (active) |
| Cc1ccc(-c2cc(-c3ccco3)c(C#N)c(=O)[nH]2)cc1 | inactive |
| COc1cc(-c2nc(=S)[nH][nH]2)cc(OC)c1OC | 10.7 µM (active) |
| O=C(OCC1O[C@@H](OC(=O)c2cc(O)c(O)c(O)c2)[C@@H](OC(=O)c2cc(O)c(O)c(O)c2)[C@@H](OC(=O)c2cc(O)c(O)c(O)c2)[C@@H]1OC(=O)c1cc(O)c(O)c(O)c1)c1cc(O)c(O)c(O)c1 (stereo not given in full) | inactive |
| O=C(CSc1nc2ccccc2n1CCc1ccccc1)c1ccc(O)c(O)c1 | 43.4 µM (active) |
| N#Cc1c(Nc2ccccc2C(F)(F)F)s[nH]c1=O | inactive |
| CCCCOC(=O)c1ccc(NC(=O)Nc2ccc(OC)c(OC)c2)cc1 | inactive |
| Cc1ccc(C)n1/N=C1/NC(=O)CS1 | inactive |
| Cc1cc(OCC(=O)N(C)c2ccccc2)cc2c1C(=O)CC(C)(C)O2 | inactive |
| O=c1c2cc(N3CCOCC3)ccc2[nH]c(=S)n1Cc1ccco1 | inactive |
| Cn1cccc1/C=N/N1CCN(Cc2ccccc2)CC1 | 21 µM (active) |
| COc1ccc(-n2c(SCC(=O)Nc3ccc(Cl)cc3)nc(O)c(Cc3ccccc3)c2=O)cc1 | inactive |
| O=S(=O)(Nc1c(O)ccc2ccccc12)c1ccccc1 | inactive |
| COc1ccccc1NC(=O)c1c(NC(=O)CCC(=O)O)sc2c1CCCCC2 | inactive |
| O=C1/C(=C/c2ccncc2)SC(=S)N1Nc1ccccc1 | 77.6 µM (active) |
| O=C(O)/C=C/c1ccc(O)cc1 | 8.81 µM (active) |
| Cc1sc(NC(=O)C2C3CCC(O3)C2C(=O)O)c(C(=O)OC(C)C)c1-c1ccc(Cl)cc1 (stereo not given) | inactive |
| Cc1ccc(C)c(-n2c3nc(=O)[nH]c(=O)c-3cc3cc([N+](=O)[O-])ccc32)c1 | inactive |
| O=C(c1cccc(F)c1)N1CCC(N2CCOCC2)CC1 | inactive |
| CCN(CCNC(=O)C1CCCN(Cc2nc(-c3ccc(OC)cc3)oc2C)C1)c1ccccc1 (stereo not given) | inactive |
| Cc1[nH]nc(Nc2ccc(O)cc2)c1[N+](=O)[O-] | 3.93 µM (active) |

| SMILES | IC50 |
| --- | --- |
| Cc1nonc1C(=O)N/N=C/c1ccc(O)c(O)c1 | 2.13 µM (active) |
| Cc1ccc(C2=NC(=O)/C(=C/c3cc(O)c(O)c(Br)c3)S2)cc1 | 11 µM (active) |
| Cc1cc(/C=N/NC(=O)C(O)(c2ccccc2)c2ccccc2)c(C)n1-c1cccc(C(=O)O)c1 | inactive |
| CN1CCN(S(=O)(=O)c2ccc3c(c2)NC(=O)C2CCCN32)CC1 (stereo not given) | inactive |
| CC(=O)c1ccc2c3c(cccc13)C(=O)N(c1c(C)nn(C)c1C)C2=O | inactive |
| CCOC(=O)N1CCN(c2ccc(O)cc2)CC1 | 4.16 µM (active) |
| N#CCSc1nc(-c2ccccc2)nc2ccccc12 | inactive |
| CC[N+]1(CC(O)COC2CC(C)CC(C)(C)C2)CCOCC1 (stereo not given) | inactive |
| COc1ccc(N2CCC(CNC(=S)Nc3c(C)cccc3C)C2)cc1 (stereo not given) | 7.45 µM (active) |
| O=C1CCCC/C1=C\Nc1ccc(O)cc1 | 4.32 µM (active) |
| Cc1ccc(C)c(S(=O)(=O)Nc2ccc(O)cc2)c1 | 6.11 µM (active) |
| O=C(CCc1ccc(O)c(O)c1)N/N=C/c1cc2c(cc1[N+](=O)[O-])OCO2 | inactive |
| CC1(c2ccccc2)NC(=O)N(CC(=O)Nc2ccc(S(=O)(=O)Nc3ncccn3)cc2)C1=O (stereo not given) | inactive |
| Cc1c(Br)c(=O)oc2c(Br)c(O)c(O)cc12 | 25.2 µM (active) |
| Cc1nc2ncccn2c1-c1csc(Nc2ccc(N(C)C)cc2)n1 | 7.2 µM (active) |
| O=C1CC(=O)N(Cc2ccco2)C(=O)N1 | inactive |
| Oc1ccc(O)c(-c2cnns2)c1 | 28.1 µM (active) |
| COc1cc(/C=C(\C#N)C(=O)N2CCc3ccccc32)ccc1O | 2.3 µM (active) |
| Cc1ccc(CNC(=O)C2CC(c3ccccc3[N+](=O)[O-])=NO2)cc1 (stereo not given) | inactive |
| Cc1oc2c(O)c(O)ccc2c(=O)c1-c1cnn(-c2ccccc2)c1 | 9.31 µM (active) |
| COc1cc(/C=N\Nc2nc(-c3cccs3)c(NC(C)=O)s2)ccc1O | 4.67 µM (active) |
| CCCc1cc(C(=O)N2CCCC(C(=O)c3cccc4ccccc34)C2)n(C)n1 (stereo not given) | inactive |
| N#CSCC(=O)c1cccc2ccccc12 | inactive |
| COc1ccc(NC(=O)CSc2nc(NS(=O)(=O)c3ccc(C)cc3)cc(=O)[nH]2)cc1 | inactive |

| SMILES | IC50 |
| --- | --- |
| CCC(C)NC(=O)CC(c1ccccc1)c1cc(C)ccc1O (stereo not given) | inactive |
| O=C(O)CC(C(=O)O)N1C(=O)/C(=C/C=C/c2ccco2)SC1=S (stereo not given) | inactive |
| COC1=C/C(=C/c2c(N)n3nc(-c4ccc(C)cc4)sc3nc2=O)C=CC1=O | 10.8 µM (active) |
| O=S(=O)(Nc1ccc(O)cc1)c1cccc2cccnc12 | 4.75 µM (active) |
| COc1ccc(CNC(=S)N/N=C/c2ccc(O)c(OC)c2)cc1 | 7.64 µM (active) |
| Cc1nnc(SCC(=O)Nc2ccc(N(C)C)cc2)n(N)c1=O | 5.56 µM (active) |
| Cc1ccnc(NC(=S)NC(=O)/C=C/c2ccco2)c1 | inactive |
| CCOC(=O)c1cnc(Nc2nc3ccccc3o2)nc1CSC(=S)N1CCCCC1 | inactive |
| Oc1ccc(/C=N/n2c(COc3ccccc3)n[nH]c2=S)cc1O | 9.32 µM (active) |
| Cc1ccc(S(=O)(=O)N2CCOCC2)cc1NC(=O)CN1CCN(c2ccc(O)cc2)CC1 | 5.44 µM (active) |
| COc1ccc2[nH]c(=O)c(CNc3ccccc3OC)cc2c1 | inactive |
| CN(C)c1ccc(NC(=O)CN2CCC(C(=O)c3ccc(F)cc3)CC2)cc1 | 3.05 µM (active) |
| Oc1ccc(-c2csc(Nc3cccc4ccccc34)n2)cc1O | 23.6 µM (active) |
| CCOc1cc(/C=C/c2cc(C(F)(F)F)[nH]c(=O)n2)ccc1O | 6.98 µM (active) |
| COc1cc(/C=N/NC(=O)CC2C(=O)NN=C2C)ccc1O (stereo not given) | 5.63 µM (active) |
| O=C(CCC1CCCCC1)Nc1ccccc1C(=O)N1CCOCC1 | inactive |
| Oc1ccc(-c2[nH]ncc2-c2cccc3cccnc23)c(O)c1 | 18.1 µM (active) |
| CC(C)CC(NC(=O)C1CCC(=O)N1C(=O)OCc1ccccc1)C(=O)NC(Cc1ccccc1)C(N)=O (stereo not given) | inactive |
| COc1cc(/C=N\Nc2cc(=O)n(C)c(=O)n2C)ccc1O | 4.97 µM (active) |
| Cc1ccc2cn[nH]c2c1N | 6.68 µM (active) |
| COc1cc(C2OCC3C(c4ccc(OC5OC(CO)C(O)C(O)C5O)c(OC)c4)OCC23)ccc1O (stereo not given) | 8.74 µM (active) |
| Oc1ccc(/C=N/N2CCN(c3ccccn3)CC2)cc1 | 10.4 µM (active) |
| CCOC(=O)C1=C(C)NC(=S)NC1c1ccc(OC(=O)c2ccco2)cc1 (stereo not given) | inactive |
